{
  "source": "PubChem BioAssay (EPA / NIEHS)",
  "note": "Results filed as inconclusive are left out. Active and inactive are the calls of the source. Rule for the calls: active = hit-call score of the fitted dose curve at least 0.9, where 1 is the maximum; inconclusive = response in the unintended direction; inactive = score below 0.9. Where a SMILES comes first, the peptide text is derived from it. [ ]: non-standard residue; d: D form. The star is where a group is joined. Sta = CC(C)C[C@H](N)[C@@H](O)CC(=O)O; Isovaleryl = CC(C)CC(=O)*",
  "data": [
    {"target": "Cellular tumor antigen p53 (Homo sapiens) (UniProt P04637)", "sequence (P04637 whole entry, looked up, the tested form may be a part)": "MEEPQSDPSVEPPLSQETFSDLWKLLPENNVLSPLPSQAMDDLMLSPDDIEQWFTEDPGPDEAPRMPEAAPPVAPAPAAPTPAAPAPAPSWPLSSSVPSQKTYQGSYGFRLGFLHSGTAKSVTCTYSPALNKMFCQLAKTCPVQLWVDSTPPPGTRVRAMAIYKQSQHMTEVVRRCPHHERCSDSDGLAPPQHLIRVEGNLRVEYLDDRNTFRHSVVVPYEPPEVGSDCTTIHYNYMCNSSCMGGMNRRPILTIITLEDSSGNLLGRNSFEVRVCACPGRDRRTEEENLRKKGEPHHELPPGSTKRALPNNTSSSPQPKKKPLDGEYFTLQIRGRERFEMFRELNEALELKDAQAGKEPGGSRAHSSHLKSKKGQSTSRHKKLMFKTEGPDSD", "assay": "TOX21_p53_BLA_p4_ratio: Tox21 HCT-116 p53 Agonism Beta-lactamase Assay, Ratio, Phase 4 (AID 2283601)", "excerpt": "TOX21_p53_BLA_p4 is a cell-based, single-readout assay that uses HCT116, a human intestinal cell line, […] in a 1536-well plate.TOX21_p53_BLA_p4_ratio is an assay readout measuring reporter gene via receptor activity and designed using inducible reporter (beta lactamase induction) detected with GAL4 b-lactamase reporter gene. The signal is derived from the ratio of cleaved (ch2) to uncleaved (ch1)reporter gene substrate used as the measure of target activity.Data from the assay component TOX21_p53_BLA_p4_ratio was analyzed into 1 assay endpoint. This assay endpoint, TOX21_p53_BLA_p4_ratio, was analyzed in the positive analysis fitting direction relative to DMSO as the negative control and baseline of activity. Using a type of inducible reporter, gain-of-signal activity can be used to understand changes in the reporter gene as they relate to the gene TP53. Furthermore, this assay endpoint can be referred to as a primary readout, because this assay has produced multiple assay endpoints where this ratio serves a reporter gene function to understand target activity. To generalize the intended target to other relatable targets, this assay endpoint is annotated to the DNA binding intended target family, where the subfamily is tumor suppressor.\nThawing Method: Place 14 mL of pre-warmed thaw medium into a 15 mL of conical tub. Remove the vial of cells to be thawed from liquid nitrogen and thaw rapidly by placing at 37C in a water bath with gentle agitation for 1-2 minutes. Decontaminate the vial by wiping with 70% ethanol before opening in a biological safety cabinet. Transfer the vial contents drop-wise into 14 mL of thaw medium in a sterile 15-mL conical tub. Centrifuge cells at 900 rpm for 4 minutes and resuspend in thaw medium. Transfer contents to the T75 tissue culture flask containing Thaw Medium and place flask in a humidified 37C/5% CO2 incubator. Switch to growth medium at first passage.Propagation Method: Aspirate medium, rinse once in DPBS, add 0.25% Trypsin/EDTA and swirl to coat the cell evenly. Add an equal volume of Growth Medium to inactivate Trypsin after 2-3 minutes incubation at 37C. Centrifuge cells at 900 rpm for 4 minutes and resuspend in growth medium. Cell should be passage or fed at least twice a week.Assay Protocol: Harvest cells from culture in growth medium and resuspend in assay medium. 2.2 Dispense 4000 cells/5 uL/well into 1536-well black/clear bottom plates using a Multidrop dispenser. After the cells were incubated at 37C for 5 hours, 23 nL of compounds dissolved in DMSO were transferred to the assay plate by a PinTool resulting in a 217-fold dilution. Incubate the plates for 16 hours at 37C, 5% CO2. Add 1 uL of 6X LiveBLAzer FRET B/G (CCF4-AM) Substrate Mixture to each well using a BioRAPTR dispenser and incubate the plates at room temperature for 2 hours. Measure fluorescence intensity at 460 and 530 nm emission and 405 nm excitation by an Envision detector. Data is expressed as the ratio of 460nm/530nm emissions. Add 4 uL of Cell-titer Glo to each well using BioRAPTR and incubate the plates at room temperature for 2 hours. Measure fluorescence intensity by a VewLux plate reader.", "values": [
      {"smiles": "C=C(C)C(=O)OC1CC(C)CC(C)(C)C1", "note": "(stereo not given)", "outcome": "inactive"},
      {"smiles": "CCNC(=O)NCCCOc1cccc(CN2CCCCC2)c1", "outcome": "inactive"},
      {"smiles": "O=C1CCCc2c1cc1ccc3cccc4ccc2c1c34", "outcome": "inactive"},
      {"smiles": "CCN(C)C(=O)Oc1cccc([C@H](C)N(C)C)c1", "outcome": "inactive"},
      {"smiles": "C[Se]CC[C@H](N)C(=O)O", "outcome": "inactive"},
      {"smiles": "COc1ccc(C2CNC(=O)C2)cc1OC1CCCC1", "note": "(stereo not given)", "outcome": "inactive"},
      {"smiles": "CC[C@]1(O)C[C@H]2CN(CCc3c([nH]c4ccccc34)[C@@](C(=O)OC)(c3cc4c(cc3OC)N(C=O)[C@H]3[C@@](O)(C(=O)OC)[C@H](OC(C)=O)[C@]5(CC)C=CCN6CC[C@]43[C@@H]65)C2)C1", "AC50": "18.4 nM (active)"},
      {"smiles": "CC(C)S", "outcome": "inactive"},
      {"smiles": "CCOCC(O)COc1ccc(NC(=O)CC[S+](C)C)cc1", "note": "(stereo not given)", "outcome": "inactive"},
      {"smiles": "CC(C)CC(=O)N[C@H](C(=O)N[C@H](C(=O)N[C@@H](CC(C)C)[C@@H](O)CC(=O)N[C@@H](C)C(=O)N[C@@H](CC(C)C)[C@@H](O)CC(=O)O)C(C)C)C(C)C", "note": "(Isovaleryl-VV[Sta]A[Sta]-OH)", "outcome": "inactive"},
      {"smiles": "C1CCCNCCC1", "outcome": "inactive"},
      {"smiles": "C=CCc1cc(OC)c(O)c(C(=O)NCCO)c1", "outcome": "inactive"},
      {"smiles": "O=C(O)c1cc(C(=O)O)cc(C(=O)O)c1", "outcome": "inactive"},
      {"smiles": "Cc1cccc(C)c1NC(=O)NC1=CCCN1C", "outcome": "inactive"},
      {"smiles": "CC(C(=O)O)c1ccc2c(c1)CC(=O)c1ccccc1S2", "note": "(stereo not given)", "outcome": "inactive"},
      {"smiles": "C[C@@H](c1ncncc1F)[C@](O)(Cn1cncn1)c1ccc(F)cc1F", "outcome": "inactive"},
      {"smiles": "CC(C)CCC[C@@H](C)[C@H]1CC(=O)C2=C3CC[C@H]4C[C@@H](O)CC[C@]4(C)[C@H]3CC[C@@]21C", "outcome": "inactive"},
      {"smiles": "Cc1cccc(O)c1N", "outcome": "inactive"},
      {"smiles": "CCCCC(CC)COC(=O)CC#N", "note": "(stereo not given)", "outcome": "inactive"},
      {"smiles": "Cc1c(O)cc2c(c1C)O[C@](C)(CCC[C@H](C)CCC[C@H](C)CCCC(C)C)CC2", "outcome": "inactive"},
      {"smiles": "N[C@@H](CS)C(=O)O", "outcome": "inactive"},
      {"smiles": "C=COCCCCO", "outcome": "inactive"},
      {"smiles": "[O]=[Bi][O][Bi]=[O]", "outcome": "inactive"},
      {"smiles": "O[C@@H]1CO[C@H]2[C@@H]1OC[C@@H]2O", "outcome": "inactive"},
      {"smiles": "C[N+](C)(C)CC(O)CCl", "note": "(stereo not given)", "outcome": "inactive"},
      {"smiles": "C[C@@H]1CC[C@@]2(OC1)O[C@H]1C[C@H]3[C@@H]4CC[C@H]5C[C@@H](O)CC[C@]5(C)[C@H]4CC(=O)[C@]3(C)[C@H]1[C@@H]2C", "outcome": "inactive"},
      {"smiles": "Cc1ccc(C)c(N)c1", "outcome": "inactive"},
      {"smiles": "CCO/C([O-])=N/c1c[n+](N2CCOCC2)no1", "outcome": "inactive"},
      {"smiles": "CC(=O)N[C@@H](CC(=O)N[C@@H](CCC(=O)O)C(=O)O)C(=O)O", "outcome": "inactive"},
      {"smiles": "Cn1c(N)nc2nc[nH]c2c1=O", "outcome": "inactive"},
      {"smiles": "CC(=O)OCC(=O)[C@@]1(O)CC[C@H]2[C@@H]3CCC4=CC(=O)CC[C@]4(C)C3=CC[C@@]21C", "outcome": "inactive"},
      {"smiles": "CC(=O)Oc1cc(C(C)C)c(OCCN(C)C)cc1C", "outcome": "inactive"},
      {"smiles": "CO/N=C(\\C(=O)N[C@@H]1C(=O)N2C(C(=O)O)=C(C[N+]3(C)CCCC3)CS[C@H]12)c1csc(N)n1", "outcome": "inactive"},
      {"smiles": "CC(=O)Nc1ncc([N+](=O)[O-])s1", "outcome": "inactive"},
      {"smiles": "CC(N)CN", "note": "(stereo not given)", "outcome": "inactive"},
      {"smiles": "Cc1ccc(C(=O)Nc2ccc(S(=O)(=O)O)c3cc(S(=O)(=O)O)cc(S(=O)(=O)O)c23)cc1NC(=O)c1cccc(NC(=O)Nc2cccc(C(=O)Nc3cc(C(=O)Nc4ccc(S(=O)(=O)O)c5cc(S(=O)(=O)O)cc(S(=O)(=O)O)c45)ccc3C)c2)c1", "outcome": "inactive"},
      {"smiles": "Cc1cc(NC(=O)C2=C(O)c3ccccc3S(=O)(=O)N2C)no1", "outcome": "inactive"},
      {"smiles": "C=CC(=O)OCC1CCCO1", "note": "(stereo not given)", "outcome": "inactive"},
      {"smiles": "NC[C@H]1O[C@H](O[C@H]2[C@H](O)[C@@H](O[C@H]3O[C@H](CO)[C@@H](O)[C@H](N)[C@H]3O)[C@H](N)C[C@@H]2N)[C@H](N)[C@@H](O)[C@@H]1O", "outcome": "inactive"},
      {"smiles": "COc1ccc2cc([C@H](C)CO)ccc2c1", "outcome": "inactive"}
    ]}
  ]
}
